Where “and” joins values, the source holds several entries; their conditions need not be identical. Equal entries are not always repeated. Calls of active or inactive are those of the source. Calls follow the shape of the full dose curve.
Test: qHTS drug screen for cell cycle checkpoint inhibitors in PARPi-resistant BRCA-mutant ovarian cancer cell lines. (AID 1963452)
Conditions: PEO1/OlaR viability, CellTiter-Glo luminescence, 96 h, stronger effect = lower value
Text: Women's Malignancies Branch, Center for Cancer Research (CCR),
National Cancer Institute (NCI), National Institutes of Health (NIH), Bethesda, MD
Poly (ADP-ribose) polymerase inhibitors (PARPis) have changed the treatment paradigm in breast cancer gene (BRCA) - mutant high-grade serous ovarian carcinoma (HGSC). However, most patients eventually develop resistance to PARPis, highlighting an unmet need for improved therapeutic strategies. Using high-throughput drug screens, we identified ataxia telangiectasia and rad3-related protein/checkpoint kinase 1 (CHK1) pathway inhibitors as cytotoxic and further validated the activity of the CHK1 inhibitor (CHK1i) prexasertib in PARPi-sensitive and -resistant BRCA-mutant HGSC cells and xenograft mouse models. CHK1i monotherapy induced DNA damage, apoptosis, and tumor size reduction. We then conducted a phase 2 study (NCT02203513) of prexasertib in patients with BRCA-mutant HGSC. The treatment was well tolerated but yielded an objective response rate of 6% (1 of 17; one partial response) in patients with previous PARPi treatment. […] BRCA reversion mutation in previously PARPi-treated BRCA-mutant patients was not associated with resistance to CHK1i.
Among others, 1082 oncology drugs, both approved and investigational, were prioritized based on their status in clinical trial development. […] Drugs with average Z-AUC values less than -1.0 in all three cell lines were classified as "hits" resulting in 151 oncology drug hits. The screen also confirmed cross-resistance between olaparib and other PARPis (rucaparib, niraparib, and talazoparib) in PARPi-resistant PEO1/OlaR and PEO4.
[1] G. L. Lin, K. M. Wilson, M. Ceribelli, B. Z. Stanton, P. J. Woo, S. Kreimer, E. Y. Qin, X. Zhang, J. Lennon, S. Nagaraja, P. J. Morris, M. Quezada, S. M. Gillespie, D. Y. Duveau, A. M. Michalowski, P. Shinn, R. Guha, M. Ferrer, C. Klumpp-Thomas, S. Michael, C. McKnight, P. Minhas, Z. Itkin, E. H. Raabe, L. Chen, R. Ghanem, A. C. Geraghty, L. Ni, K. I. Andreasson, N. A. Vitanza, K. E.Warren, C. J. Thomas, M. Monje, Therapeutic strategies for diffuse midline glioma from high-throughput combination drug screening. Sci. Transl. Med. 11, (2019).
[2] T. M. Yamamoto, A. McMellen, Z. L. Watson, J. Aguilera, R. Ferguson, E. Nurmemmedov, T. Thakar, G. L. Moldovan, H. Kim, D. M. Cittelly, A. M. Joglar, E. P. Brennecke, H. Wilson, K. Behbakht, M. J. Sikora, B. G. Bitler, Activation of Wnt signaling promotes olaparib resistant ovarian cancer. Mol. Carcinog. 58, 1770 - 1782 (2019).
PROTOCOL TABLE (as described by Inglese J, Shamu CE and Guy RK. 2007)
SEQUENCE No. (e.g., 1, 2, 3, etc.); […] (e.g., Cells, Incubation, Reagent, etc.); VALUE; DESCRIPTION.
1; Compounds; 20nL; 1536-well white tissue culture-treated plates.
2; Cells; 5 uL; PEO1, PEO4, and PEO1/OlaR cells at 600 cells per well.
3; Incubation; 96 hr; 37C, 95% humidity, 5% CO2.
4; Reagent; 3 uL; CellTiter-Glo (Promega).
5; Incubation; 15 min; room temperature.
6; Detection; Luminescence, PHERAstar (BMG Labtech) plate reader.
NOTES (numbers refer to Sequence numbers above)
1. MIPE 5.0 compounds were acoustically dispensed by Echo Acoustic Liquid Handler (Beckman Coulter Life Sciences). Each compound was plated at an 11-point concentration range with 1:3 dilution. Bortezomib, a proteasome inhibitor (final concentration, 20 uM), was used as a positive.
2. PEO1, PEO4, and PEO1/OlaR were trypsinized and dispensed in 5 uLof growth medium using a Multidrop Combi dispenser at a density of 600 cells per well to allow compounds to be present during the exponential growth phase.
3. Plates were incubated for 96 hours at standard incubator conditions and covered by a stainless steel gasketed lid to prevent evaporation.
4. Three microliters of CellTiter-Glo (Promega) were added to each well.
5. Plates were incubated at room temperature for 15 min with a stainless-steel lid in place.
6. Luminescence readings were taken using PHERAstar (BMG Labtech). […]

[1] = measured here: PEO1 parental Z-AUC

| SMILES | Z-AUC | Z-AUC [1] | Z-AUC (measured here: PEO4 Z-AUC) |
| --- | --- | --- | --- |
| COc1cccc2cc(-c3nc(C4CCC(C(=O)O)CC4)n4ncnc(N)c34)[nH]c12 (configuration not stated) | -0.482 (inactive) | -0.688 | -0.315 |
| Cc1cnc(NC(=O)C2=C(O)c3ccccc3S(=O)(=O)N2C)s1 | 0.682 (inactive) and 1.14 (inactive) and 0.871 (inactive) | 0.615 and 0.579 and 0.604 | 0.593 and 0.643 and 0.888 |
| NC(=O)C1CCCc2c1[nH]c1ccc(Cl)cc21 (configuration not stated) | -0.722 (inactive) | 0.489 | -0.557 |
| COc1cc2nccc(Oc3ccc(NC(=O)NC4CC4)c(Cl)c3)c2cc1C(N)=O | -1.2 (inactive) | 0.621 | 0.0753 |
| S=C(NCc1ccc2c(c1)OCO2)N1CCN(c2ncnc3c2oc2ccccc23)CC1 | -0.165 (inactive) | -1.16 | 0.0465 |
| COc1ccc(-c2c(-c3ccc(O)cc3O)n[nH]c2C)cc1 | 0.835 (inactive) | 0.673 | 1.1 |
| COc1ccc2nc(S(=O)Cc3ncc(C)c(OC)c3C)[nH]c2c1 (configuration not stated) | 1.57 (inactive) | 0.925 | 1.02 |
| NC(=O)c1ccc(-c2nc(-c3ccc4c(c3)OCCO4)c(-c3ccccn3)[nH]2)cc1 | 0.559 (inactive) | 0.194 | 0.167 |
| COc1ccc(CCN2CCN(CCCc3ccccc3)CC2)cc1OC | -0.614 (inactive) | -0.141 | -0.419 |
| O=C1CCc2cc(OCCCCc3nnnn3C3CCCCC3)ccc2N1 | -1.35 (inactive) | -0.972 | -0.778 |
| O=c1[nH]cnc2[nH]ncc12 | -0.687 (inactive) | -0.667 | -0.722 |
| O=NN(CCCl)C(=O)NCCCl | 0.732 (inactive) | 0.83 | 0.781 |
| Nc1nccc(-c2ccc3noc(-c4ccc(Cl)cc4)c3c2)n1 | 0.305 (inactive) | 0.344 | 0.149 |
| COc1ccc(CC2=NN3C([C@@H](CCc4ccccc4)[C@@H](C)O)=NC(C)C3C(=O)N2)cc1OC (some centres not stated) | -0.34 (inactive) | 0.752 | 0.704 |

Source: PubChem BioAssay (NCATS)
